# Measurements reported in the supplement of paper PMC8728848.
# This excerpt belongs to a sample that is enriched for the strongest signals.
# How the values were obtained:
# Assay in all cases: glycan array binding signal (z-score within array); higher = stronger binding
# Conditions in all cases: glycan notation: IUPAC condensed, linker removed
# [1] = biological target: Fuc(a1-2)Gal(b1-3)GalNAc(a1-3)[Fuc(a1-2)]Gal(b1-4)GlcNAc
# In short: (§1)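 The binding signal is a Z-score computed within each array and averaged over linkers. Arrays of the same protein sequence at different concentrations or buffers were also averaged together. Data originate from 3228 arrays in the Consortium for Functional Glycomics database, kept only where the protein sequence was available.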
# [2] = biological target: Fuc(a1-2)Gal(b1-3)GalNAc(b1-4)[Neu5Ac(a2-3)]Gal(b1-4)Glc
# In short: as §1
# [3] = biological target: Fuc(a1-2)Gal(b1-3)GlcNAc(b1-3)[Gal(b1-4)GlcNAc(b1-6)]Gal(b1-4)Glc
# In short: as §1
# [4] = biological target: Fuc(a1-2)Gal(b1-3)[Fuc(a1-4)]GlcNAc(b1-3)[Fuc(a1-3)[Gal(b1-4)]GlcNAc(b1-6)]Gal(b1-4)Glc
# In short: as §1
# [5] = biological target: Fuc(a1-2)Gal(b1-4)GlcNAc(b1-2)[Fuc(a1-2)Gal(b1-4)GlcNAc(b1-4)]Man(a1-3)[Fuc(a1-2)Gal(b1-4)GlcNAc(b1-2)Man(a1-6)]Man(b1-4)GlcNAc(b1-4)GlcNAc
# In short: as §1
# [6] = biological target: Fuc(a1-2)[Gal(a1-3)]Gal(b1-3)GlcNAc
# In short: as §1
# [7] = biological target: Fuc(a1-2)[Gal(a1-3)]Gal(b1-4)Glc
# In short: as §1
# [8] = biological target: Fuc(a1-2)[Gal(a1-4)]Gal(b1-4)GlcNAc
# In short: as §1
# [9] = biological target: Fuc(a1-2)[GalNAc(a1-3)]Gal(b1-4)Glc
# In short: as §1
# [10] = biological target: Fuc(a1-2)[GalNAc(a1-3)]Gal(b1-4)GlcNAc
# In short: as §1
# [11] = biological target: Fuc(a1-2)[GalNAc(a1-3)]Gal(b1-4)GlcNAc(b1-2)Man(a1-3)[Fuc(a1-2)[GalNAc(a1-3)]Gal(b1-4)GlcNAc(b1-2)Man(a1-6)]Man(b1-4)GlcNAc(b1-4)GlcNAc
# In short: as §1
# [12] = biological target: Fuc(a1-3)[Gal(b1-4)]GlcNAc(b1-4)Gal(b1-4)[Fuc(a1-3)]GlcNAc(b1-4)Gal(b1-4)[Fuc(a1-3)]GlcNAc
# In short: as §1
# Fuc(a1-4)GlcNAc = biological target: Fuc(a1-4)GlcNAc
# In short: as §1
# Gal(a1-3)Gal(b1-4)Glc = biological target: Gal(a1-3)Gal(b1-4)Glc
# In short: as §1
# [13] = biological target: Gal(a1-4)Gal(b1-4)GlcNAc(b1-2)Man(a1-3)[Gal(a1-4)Gal(b1-4)GlcNAc(b1-2)Man(a1-6)]Man(b1-4)GlcNAc(b1-4)GlcNAc
# In short: as §1
# Gal(b1-3)GlcNAc = biological target: Gal(b1-3)GlcNAc
# In short: as §1
# [14] = biological target: Gal(b1-3)GlcNAc(b1-2)Man(a1-3)[Gal(b1-3)GlcNAc(b1-2)Man(a1-6)]Man(b1-4)GlcNAc(b1-4)GlcNAc
# In short: as §1
# [15] = biological target: Gal(b1-3)GlcNAc(b1-2)Man(a1-3)[Gal(b1-3)GlcNAc(b1-2)Man(a1-6)]Man(b1-4)GlcNAc(b1-4)[Fuc(a1-6)]GlcNAc
# In short: as §1
# [16] = biological target: Gal(b1-3)[Fuc(a1-4)]GlcNAc(b1-2)Man(a1-3)[Gal(b1-3)[Fuc(a1-4)]GlcNAc(b1-2)Man(a1-6)]Man(b1-4)GlcNAc(b1-4)GlcNAc
# In short: as §1
# [17] = biological target: Gal(b1-3)[Fuc(a1-4)]GlcNAc(b1-2)Man(a1-3)[Gal(b1-3)[Fuc(a1-4)]GlcNAc(b1-2)Man(a1-6)]Man(b1-4)GlcNAc(b1-4)[Fuc(a1-6)]GlcNAc
# In short: as §1
# [18] = biological target: Gal(b1-3)[Neu5Ac(a2-6)]GalNAc
# In short: as §1
# [19] = biological target: Gal(b1-3)[Neu5Ac(a2-6)]GlcNAc(b1-6)Gal(b1-4)Glc
# In short: as §1
# [20] = biological target: Gal(b1-4)GlcNAc(b1-2)Man(a1-3)[Gal(b1-4)GlcNAc(b1-2)Man(a1-6)]Man(b1-4)GlcNAc(b1-4)[Fuc(a1-6)]GlcNAc
# In short: as §1
# [21] = biological target: Gal(b1-4)GlcNAc(b1-2)Man(a1-3)[GlcNAc(b1-2)Man(a1-6)]Man(b1-4)GlcNAc(b1-4)GlcNAc
# In short: as §1
# [22] = biological target: Gal(b1-4)GlcNAc(b1-6)Gal(b1-4)GlcNAc
# In short: as §1
# [23] = biological target: Gal3S(b1-3)[Fuc(a1-4)]GlcNAc
# In short: as §1
# Gal3S(b1-4)Glc6S = biological target: Gal3S(b1-4)Glc6S
# In short: as §1
# Gal3S(b1-4)GlcNAc6S = biological target: Gal3S(b1-4)GlcNAc6S
# In short: as §1
# Gal3S6S(b1-4)GlcNAc6S = biological target: Gal3S6S(b1-4)GlcNAc6S
# In short: as §1
# Gal6S(b1-3)GlcNAc6S = biological target: Gal6S(b1-3)GlcNAc6S
# In short: as §1
# Gal6S(b1-4)GlcNAc6S = biological target: Gal6S(b1-4)GlcNAc6S
# In short: as §1
# GalNAc(b1-6)GalNAc = biological target: GalNAc(b1-6)GalNAc
# In short: as §1
# Glc(b1-6)Glc = biological target: Glc(b1-6)Glc
# In short: as §1
# GlcA(b1-3)GlcNAc = biological target: GlcA(b1-3)GlcNAc
# In short: as §1
# [24] = biological target: GlcNAc(a1-4)Gal(b1-4)GlcNAc(b1-3)Gal(b1-4)[Fuc(a1-3)]GlcNAc(b1-3)Gal(b1-4)[Fuc(a1-3)]GlcNAc
# In short: as §1
# [25] = biological target: GlcNAc(b1-2)Man(a1-3)[GlcNAc(b1-4)][GlcNAc(b1-2)Man(a1-6)]Man(b1-4)GlcNAc(b1-4)GlcNAc
# In short: as §1
# [26] = biological target: GlcNAc(b1-2)[GlcNAc(b1-4)]Man(a1-3)[GlcNAc(b1-4)][GlcNAc(b1-2)Man(a1-6)]Man(b1-4)GlcNAc(b1-4)GlcNAc
# In short: as §1
# [27] = biological target: Neu5Ac(a2-3)Gal(b1-3)GalNAc(b1-3)Gal(a1-4)Gal(b1-4)Glc
# In short: as §1
# [28] = biological target: Neu5Ac(a2-3)Gal(b1-3)GlcNAc(b1-3)Gal(b1-3)GlcNAc
# In short: as §1
# [29] = biological target: Neu5Ac(a2-3)Gal(b1-3)[Fuc(a1-4)]GlcNAc(b1-3)Gal(b1-3)[Fuc(a1-4)]GlcNAc
# In short: as §1
# [30] = biological target: Neu5Ac(a2-3)Gal(b1-4)GlcNAc(b1-3)Gal(b1-3)GlcNAc
# In short: as §1
# [31] = biological target: Neu5Ac(a2-3)Gal(b1-4)GlcNAc(b1-6)[Neu5Ac(a2-3)Gal(b1-3)]GalNAc
# In short: as §1
# [32] = biological target: Neu5Ac(a2-3)Gal(b1-4)[Fuc(a1-3)]GlcNAc(b1-3)GalNAc
# In short: as §1
# [33] = biological target: Neu5Ac(a2-3)Gal(b1-4)[Fuc(a1-3)]GlcNAc(b1-6)[Gal(b1-3)]GalNAc
# In short: as §1
# [34] = biological target: Neu5Ac(a2-3)[GalNAc(b1-4)]Gal(b1-4)GlcNAc(b1-3)GalNAc
# In short: as §1
# [35] = biological target: Neu5Ac(a2-6)Gal(b1-4)GlcNAc(b1-2)Man(a1-3)[GlcNAc(b1-2)Man(b1-4)GlcNAc(b1-2)Man(a1-6)]Man(b1-4)GlcNAc(b1-4)GlcNAc
# In short: as §1
# [36] = biological target: Neu5Ac(a2-6)Gal(b1-4)GlcNAc(b1-2)Man(a1-3)[Man(a1-6)]Man(b1-4)GlcNAc(b1-4)GlcNAc
# In short: as §1
# [37] = biological target: Neu5Ac(a2-6)Gal(b1-4)GlcNAc(b1-3)Gal(b1-4)GlcNAc(b1-3)Gal(b1-4)GlcNAc
# In short: as §1
# [38] = biological target: Neu5Ac(a2-6)Gal(b1-4)GlcNAc(b1-3)Gal(b1-4)[Fuc(a1-3)]GlcNAc(b1-3)Gal(b1-4)[Fuc(a1-3)]GlcNAc
# In short: as §1
# [39] = biological target: Neu5Ac(a2-8)Neu5Ac(a2-3)[Gal(b1-3)GalNAc(b1-4)]Gal(b1-4)Glc
# In short: as §1
binder,measurement,setting,value
"rPitB (Streptococcus pneumoniae), A0A0I7U739 (protein) MSEIEIINAKKIYHDVPVIENLNITIPKGSLFTLLGASGCGKTTLLRMIAGFNSIKDGEFYFDDTKINNMEPSKRNIGLVFQNYAIFPHLTVRDNVAFGLMQKKVPKEELIQQTNKYLELMQIAQYAD",glycan array binding signal (z-score),[1],-0.708
same,glycan array binding signal (z-score),[2],-0.128
same,glycan array binding signal (z-score),[3],-0.397
same,glycan array binding signal (z-score),[4],0.227
same,glycan array binding signal (z-score),[5],0.316
same,glycan array binding signal (z-score),[6],-0.113
same,glycan array binding signal (z-score),[7],1.11
same,glycan array binding signal (z-score),[8],-0.108
same,glycan array binding signal (z-score),[9],-0.271
same,glycan array binding signal (z-score),[10],-0.509
same,glycan array binding signal (z-score),[11],0.481
same,glycan array binding signal (z-score),[12],3.03
same,glycan array binding signal (z-score),Fuc(a1-4)GlcNAc,-0.579
same,glycan array binding signal (z-score),Gal(a1-3)Gal(b1-4)Glc,-0.617
same,glycan array binding signal (z-score),[13],1.43
same,glycan array binding signal (z-score),Gal(b1-3)GlcNAc,-0.704
same,glycan array binding signal (z-score),[14],0.944
same,glycan array binding signal (z-score),[15],0.638
same,glycan array binding signal (z-score),[16],3.68
same,glycan array binding signal (z-score),[17],2.09
same,glycan array binding signal (z-score),[18],0.092
same,glycan array binding signal (z-score),[19],-0.142
same,glycan array binding signal (z-score),[20],0.8
same,glycan array binding signal (z-score),[21],-0.568
same,glycan array binding signal (z-score),[22],-0.596
same,glycan array binding signal (z-score),[23],-0.575
same,glycan array binding signal (z-score),Gal3S(b1-4)Glc6S,0.112
same,glycan array binding signal (z-score),Gal3S(b1-4)GlcNAc6S,0.471
same,glycan array binding signal (z-score),Gal3S6S(b1-4)GlcNAc6S,-0.233
same,glycan array binding signal (z-score),Gal6S(b1-3)GlcNAc6S,0.052
same,glycan array binding signal (z-score),Gal6S(b1-4)GlcNAc6S,0.24
same,glycan array binding signal (z-score),GalNAc(b1-6)GalNAc,-0.608
same,glycan array binding signal (z-score),Glc(b1-6)Glc,-0.176
same,glycan array binding signal (z-score),GlcA(b1-3)GlcNAc,5.72
same,glycan array binding signal (z-score),[24],3.89
same,glycan array binding signal (z-score),[25],-0.914
same,glycan array binding signal (z-score),[26],-1.01
same,glycan array binding signal (z-score),[27],-0.604
same,glycan array binding signal (z-score),[28],-0.301
same,glycan array binding signal (z-score),[29],2.33
same,glycan array binding signal (z-score),[30],-0.394
same,glycan array binding signal (z-score),[31],0.027
same,glycan array binding signal (z-score),[32],4.13
same,glycan array binding signal (z-score),[33],2.86
same,glycan array binding signal (z-score),[34],-0.463
same,glycan array binding signal (z-score),[35],-0.255
same,glycan array binding signal (z-score),[36],0.505
same,glycan array binding signal (z-score),[37],0.323
same,glycan array binding signal (z-score),[38],0.032
same,glycan array binding signal (z-score),[39],-0.053
